Shown are actives, neighbours in structure and some others; about 3.2% of the full set was active somewhere.
BRCT inh green = inhibitors of human BRCA1 BRCT-phosphoprotein interaction (green fluorophore). Potency, µM (series often up to 76.9 µM), inactives show at the top dose activity change, negative = inhibition, actives largely listed as inhibitors. P38398. 75,000 compounds, 0.05% hits. BRCA1 BRCT-phosphopeptide binding, green fluorescence polarization. AID 875;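 further: potency means the concentration at half of the fitted maximal effect; plate controls were peptide without protein for full effect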
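Compounds were incubated for 12 min at room temperature with a complex of 100 nM fluorescein-tagged pBACH1 decapeptide and 250 nM His-tagged BRCT protein. Buffer was phosphate pH 7.3 with EDTA, DTT and Tween 20. Disruption of binding lowers the polarization signal.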
DNA Pol III inh = blocks replication by bacterial DNA polymerase III holoenzyme; reconstituted DNA polymerase III holoenzyme replication, biochemical; Potency, µM (series often up to 57.1 µM), inactives show top-dose activity change, negative = inhibition; AID 603; 71,000 compounds, 0.25% hits; further: potency means the concentration at half of the fitted maximal effect; on the % scale 0 is the no-effect control and ±100 the full control effect
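Reconstituted *E. coli* holoenzyme (0.35 nM Pol III, 1 nM beta, 154 nM SSB, 2 nM primase) was preincubated with compound for 15 min at RT. Synthesis on 1.4 nM ssM13Gori ran 35 min, then was stopped with PicoGreen/EDTA and read as dsDNA fluorescence.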
HEK293 cAMP cs = parental HEK293 cAMP activation (counter-screen). parental HEK293 CNG cAMP sensor, membrane potential fluorescence. Potency, µM (titrated, usually from 57.1 µM), without a hit: at the top dose activation, hits mostly activators. 73,000 compounds, 2.5% hits. AID 938; further: potency means the concentration at half of the fitted maximal effect; % of control where 0% means no effect; nearly all actives have a fitted effect of over 55% in size
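Parental HEK 293 cells stably expressing a cAMP-gated CNG channel were loaded with membrane potential dye containing 100 uM RO 20-1724 for 60 min. Compound added for 30 min; depolarization read as fluorescence intensity at 590 nm.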
TsaE inh = inhibitors of E. coli YjeE (TsaE); Potency, µM; 71,000 compounds, 0.05% hits; P0AF67; purified YjeE enzyme, qHTS inhibition assay
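Fluorescence polarization of a BODIPY Texas Red–ADP probe (2 uM) bound to purified YjeE (10 uM) was read after 15 min room-temperature incubation with compounds. Loss of polarization marks inhibitors; ADP serves as titrated control.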
BRCT inh red = BRCT-phosphoprotein interaction inhibition (red fluorophore); AID 892; BRCT-phosphopeptide binding, red fluorescence polarization; 75,000 compounds, 0.03% hits; Potency, µM (titrated, usually from 76.9 µM), without a hit: top-dose activity change, negative = inhibition, actives largely listed as inhibitors; further: on the % scale 0 is the no-effect control and ±100 the full control effect
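Rhodamine-labelled pBACH1 10-mer (100 nM) bound to BRCT domain (100 nM) at pH 7.3; compounds incubated 12 min room temperature, polarization read. Free peptide defines full inhibition; unlabelled decapeptide titrated as control.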
TSHR ag = activates the human thyroid stimulating hormone receptor | P16473 | Potency, µM (doses to about 57.1 µM), without a hit: at the highest dose activation, most hits filed as activators | HEK293-CNG-TSHR cells (CNG channel as cAMP sensor), membrane potential dye, cAMP | 73,000 compounds, 0.48% hits; active means well fitted activation curve with a large enough effect in the main read-out, with a control signal flat, not every such curve was filed as active; inconclusive means small, poorly fitted or top-dose-only effect, or a change in a side signal; inactive means no such curve, though single readings can be large or run the other way; % of control where 0% means no effect;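 further: the control signal comes from parental cells without the receptor; potency means the concentration at half of the fitted maximal effect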
Target sequence (P16473 whole entry, looked up): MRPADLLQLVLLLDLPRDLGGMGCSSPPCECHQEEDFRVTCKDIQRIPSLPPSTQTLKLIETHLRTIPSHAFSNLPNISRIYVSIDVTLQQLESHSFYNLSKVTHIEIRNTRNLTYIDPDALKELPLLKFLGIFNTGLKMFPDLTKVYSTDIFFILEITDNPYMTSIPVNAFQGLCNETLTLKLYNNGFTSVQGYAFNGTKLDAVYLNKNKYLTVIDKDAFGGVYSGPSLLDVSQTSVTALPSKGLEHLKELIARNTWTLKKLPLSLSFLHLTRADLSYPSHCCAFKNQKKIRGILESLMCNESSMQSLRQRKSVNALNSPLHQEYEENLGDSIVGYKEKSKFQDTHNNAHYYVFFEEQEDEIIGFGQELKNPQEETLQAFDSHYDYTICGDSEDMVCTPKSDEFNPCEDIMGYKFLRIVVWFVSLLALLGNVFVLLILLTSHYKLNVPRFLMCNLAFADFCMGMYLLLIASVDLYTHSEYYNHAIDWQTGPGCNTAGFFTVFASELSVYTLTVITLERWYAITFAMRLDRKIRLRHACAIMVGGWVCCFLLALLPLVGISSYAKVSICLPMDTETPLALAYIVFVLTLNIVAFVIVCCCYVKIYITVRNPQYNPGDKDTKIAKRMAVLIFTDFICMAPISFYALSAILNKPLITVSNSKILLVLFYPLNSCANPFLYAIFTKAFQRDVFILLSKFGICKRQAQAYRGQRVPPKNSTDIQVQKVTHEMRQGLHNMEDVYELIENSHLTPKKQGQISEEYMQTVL
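HEK 293 cells stably expressing TSHR and a modified CNG channel, with CNG-only parental cells as counterscreen, were preloaded 60 min at room temperature with membrane potential dye containing 100 uM RO 20-1724. Compound exposure was 30 min, and depolarization was read as fluorescence at 590 nm.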
* hit, by the source's call; i = inactive; u = inconclusive; x = no result shown; ! = not confirmed by another sample; [ ] = dose if it differs, or a comment. Unless noted, the call rests on the fitted dose curve; in most records, active means well fitted curve in the direction sought with a large enough effect; inconclusive means small, poorly fitted or top-dose-only effect, or another doubt; inactive means no such curve, though single readings can be large; an effect the other way counts as inactive or inconclusive.

SMILES	BRCT inh green	DNA Pol III inh	HEK293 cAMP cs	TsaE inh	BRCT inh red	TSHR ag
CCn1nnc(NC(=O)c2ccccc2Br)n1	-2%	-7%	32µM*	i	0%	u
CCOc1ccc(-c2nnc(-c3snc(-c4ccc(F)cc4)c3N=CN(C)C)o2)cc1	-1%	-2%	16µM*	i	0%	u
O=C(Cn1c(=O)oc2ccccc21)N1CCN(c2ccc(N3CCOCC3)nn2)CC1	-1%	-3%	-6%	i	0%	0%
CCN[C@@H]1CN(CCCOC)S(=O)(=O)c2sc(S(N)(=O)=O)cc21	-1%[34.4 µM]	2%[25.6 µM]	-3%[25.6 µM]	i	0%[34.4 µM]	-3%[25.6 µM]
Cc1cc(-n2c(C)cc(C(=O)CSc3nnc4sc5ccccc5n34)c2C)no1	-2%	1%	2%	i	1%	5%
O=C(O)C1C2C=CC(C2)C1C(=O)NCCc1ccccc1 (configuration not stated)	-2%	-2%	1%	i	0%	-2%
CSc1nnc2c3cc(F)ccc3n(Cc3ccccc3)c2n1	0%	-4%	29%	i	-1%	22%
CC(C)C(=O)NCCn1ccc2ccccc21	0%	0%	11%	i	-1%	9%
O=C(COC(=O)c1ccccc1NC(=O)c1ccco1)Nc1ccc2c(c1)OCO2	0%	-5%	u	i	-4%	u
CC1=C(C#N)C(=O)NC(C)(C)C1	-10%	-6%	-2%	i	-1%	-1%
CCC(=O)NCCNC(=O)c1c(SC)nsc1SC	0%	0%	u	i	1%	u
CCC(=O)Nc1nonc1-c1nc2ccccc2n1Cc1ccccc1	-3%	4%	20µM*	i	-1%	u
COc1cccc(Cn2c(Oc3cccc(C)c3)nc3c2c(=O)n(C)c(=O)n3C)c1	4%	-12%	25µM*	i	-2%	u
C/C(N)=C(/C#N)C(=O)CSc1nnc(SCc2ccc(Cl)cc2)s1	-1%	u	32µM*	i	-1%	u
Cc1ccc2nc(-c3cccc(S(=O)(=O)N(C)C)c3)cn2c1	5%	-2%	25µM*	i	-1%	u
O=C1CC(=O)N(Cc2ccco2)C(=O)N1	17%	16µM*	0%	i	0%	-4%
CCOC(=O)c1[nH]c(C)c(C(=O)c2cc(F)ccc2F)c1C	4%	-1%	12%	i	-3%	32µM*
CC1CCCC(C)N1C(=O)Cn1c(SCC(=O)NCc2ccc3c(c2)OCO3)nc2ccccc21 (configuration not stated)	1%	-4%	16µM*	i	-2%	u
CC1(C)CC(CCC(=O)Nc2ccc(S(N)(=O)=O)cc2)C(=O)O1 (configuration not stated)	-1%	-8%	0%	i	0%	2%
c1ccc2nc3c(nc2c1)[nH]c1ccccc13	2%	-7%	6%	i	0%	2%
CCOc1ccccc1NC(=O)Cc1ccccc1OC	1%	-1%	u	i	-2%	u
O=C(Nc1ccccc1N1CCN(c2ccc(F)cc2)CC1)c1ccccc1	-3%	2%	6.3µM*	i	-2%	u
CNCC[C@H](Oc1ccccc1C)c1ccccc1	-2%	-7%	11%	i	-4%	20%
COc1ccc2nc3c(c(-c4ccccc4)c2c1)CCC3	2%	-2%	25µM*	i	-1%	u
CCOCCCn1c(C)nc2c(c1=O)c1nc3ccccc3nc1n2CCC1=CCCCC1	-5%	-11%	20µM*	i	-3%	u
SMILES	BRCT inh green	DNA Pol III inh	HEK293 cAMP cs	TsaE inh	BRCT inh red	TSHR ag
O=C(CSc1nnc(Cc2ccccc2)n1Cc1ccco1)NC1CCCC1	-2%	0%	u	i	2%	u
CCC(=O)N1CCN(c2ccccc2NC(=O)COc2cc(C)ccc2C(C)C)CC1	2%	0%	16µM*	i	-1%	u
O=C(c1nn2c(C(F)(F)F)cc(-c3ccc(F)cc3)nc2c1Cl)N1CCOCC1	-1%	-4%[11.4 µM]	1%[11.4 µM]	i	0%	18%[11.4 µM]
Cc1cc(C)nc(SCCc2cccc[n+]2C)n1	0%[15.4 µM]	-12%[11.4 µM]	-4%[11.4 µM]	i	0%[15.4 µM]	-2%[11.4 µM]
COC(=O)COc1ccc(S(=O)(=O)NCc2ccco2)cc1Cl	-3%	3%	0%	i	-1%	5%
CCn1nc(C(=O)N2CCc3ccccc3C2)c2ccccc2c1=O	0%	9%	-9%	i	1%	8%
C=CCn1c(SCC(=O)NCc2ccc3c(c2)OCO3)nnc1C1CCCCC1	1%	2%	25µM*	i	-1%	u
C=C[C@]1(C)CC(=O)[C@@]2(O)[C@@]3(C)C(O)CCC(C)(C)C3C(O)C(OC(C)=O)[C@@]2(C)O1 (some centres not stated)	-2%[3.08 µM]	x	x	x	1%	x
CCOC(=O)C1CCN(C(=O)Nc2ccc3nc(-c4ccco4)c(-c4ccco4)nc3c2)CC1	-29%	13µM*	-3%	i	u	0%
Nn1c(SCC(=O)NC2CCCc3ccccc32)nnc1-c1cccs1 (configuration not stated)	-1%	-6%	0.2µM*	i	-1%	u
CCC(C(=O)Nc1cc(C)nn1-c1nc(C)cc(C)n1)c1ccccc1 (configuration not stated)	0%	1%	16µM*	i	1%	u
Nc1nnc(-c2ccco2)s1	-2%	3%	8%	i	0%	6%
CSc1nnc2c3ccccc3n(CCc3ccccc3)c2n1	2%	-6%[11.4 µM]	4µM*	i	0%	u
COCCn1c(COC)nc2ccccc21	-1%	-5%	4%	i	1%	0%
CCCCn1c(SCC(=O)Nc2nnc(C(C)C)s2)nc2c1c(=O)n(C)c(=O)n2C	-3%	0%	1.6µM*	i	-1%	u
NCCC[C@@H](CC(=O)N[C@@H]1CCCC[C@H]1C(=O)N[C@H](CC(=O)N[C@@H](CCC(=O)O)CC(=O)O)Cc1ccccc1)NC(=O)C[C@H](Cc1ccccc1)NC(=O)[C@@H]1CCCC[C@H]1N	x	-4%	0.032µM*	i	x	u
Cc1ccc(OCc2nnc(SCC(=O)c3ccccc3)n2Cc2ccco2)cc1	2%	-4%	u	i	-3%	u

Bioassay records deposited in PubChem by National Center for Advancing Translational Sciences (NCATS).
